SMILES strings stand for the structures. The whole screen tested about 69,000 compounds, of which about 8,600 (12%) showed an effect of 50% or more. The full list was thinned out, with strong results kept by preference.

INHIBITION data for 54 compounds are collected here from ChEMBL document CHEMBL4513216, “Probing the Open Global Health Chemical Diversity Library for Multistage-Active Starting Points for Next-Generation Antimalarials” (ACS Infect Dis, 2020).

The test system of the assay is Plasmodium berghei. As to the kind of experiment: Screen against P. berghei liver stage (PbLuc), transformed with Luciferase, at 10uM. It counts as functional, HepG2. The settings on record: tested at 10 uM.
As for `COc1cc(N2CCC3(CC2)CNC(=O)CO3)ncn1`, the INHIBITION was 16.6%.

With `CCNC(=O)[C@@H]1C[C@H](NC(=O)Cn2ccnc2)CN1Cc1ccsc1`, the INHIBITION stood at 39.3%.

For `Cc1ccsc1CN(C)CCc1scnc1C`, the INHIBITION worked out at 46.9%.

For the compound `Cc1ccc2cc(C(=O)N3CCN(C(=O)c4ccoc4)CC3)[nH]c2c1`, the INHIBITION is listed as 24.8%.

As to `Cc1ccc(C(=O)N2CCc3ncc(Cn4cccn4)n3CC2)o1`, the INHIBITION was 16.4%.

On to `Cc1nc(NC(=O)CNC(=O)c2c(F)cccc2Cl)n[nH]1`, for which the INHIBITION is reported as -8.69%.

Take `CCc1ncc2c(n1)CN(C(=O)CC(C)NC(C)=O)C2` (centres undefined): the INHIBITION is given as 51.2%.

Regarding `CC(=O)N1CC[C@@]2(O)CCCC[C@H]2[C@@H]1c1ccc2c(c1)OCO2`, the INHIBITION came to 52.1%.

Consider `Cc1n[nH]c(C)c1Sc1ccccc1NC(=O)CN1CCCC1`, for which the INHIBITION amounted to 3.17%.

Consider `CCCn1nc(C2CCNCC2)n(Cc2ccccc2)c1=O`, for which the INHIBITION worked out at 26.8%.

On to `CC(C)n1c2ccccc2c2c1cc(C(=O)O)n2C(=O)N(C)C`, for which the INHIBITION is listed as 57.5%.

Take `CC(C)c1cc(C(=O)NCC2(C(N)=O)CCOCC2)nn1C(C)(C)C`: the INHIBITION came to 62.4%.

Take `CN(C)C(=O)CN1C(=O)CCC12CCN(Cc1cccn1C)CC2`: the INHIBITION worked out at 33.2%.

As for `COc1coc(C(=O)Nc2ccncc2)cc1=O`, the INHIBITION was found to be 14.3%.

Take `CC[C@@]1(O)CCN(C(=O)c2ccc(CN3CCCCCC3)cc2)C[C@H]1O`: the INHIBITION is 3.03%.

For `CCC(O)CN1CCN(C(=O)CN(C)c2ccc(Cl)cn2)CC1` (centres undefined), the INHIBITION was 3.03%.

As for `Cn1nnc2c1CCN(Cc1ccncc1)C2COCC1CC1` (centres undefined), the INHIBITION was 35.4%.

As for `O=C1CN(C(=O)C2CN(c3ccc(F)cc3)CCO2)CCN1` (centres undefined), the INHIBITION is on record as -19.925%.

As for `CCN1CCC(NC(=O)CN2CCCC2Cn2cc(C)cn2)CC1` (centres undefined), the INHIBITION was determined as 11.2%.

As for `O=C(COc1cccc(F)c1)N1C[C@H](CO)C[C@H](CN2CCCC2)C1`, the INHIBITION is 10.42%.

Regarding `COc1ncccc1CNC(=O)c1c(C)oc(C)c1C`, the INHIBITION was 5.1%.

With `CCN(CC)CC1CCN(C(=O)CCn2cccn2)CC1`, the INHIBITION is on record as 17.15%.

With `COCCN1CCN(Cc2coc(-c3ccccc3Cl)n2)CC1`, the INHIBITION is listed as 63.8%.

In the case of `CCNC(=O)CCC(=O)NCC1(O)CCC(C(C)(C)C)CC1` (centres undefined), the INHIBITION was -23.8%.

Consider `CN(C)C(=O)c1cncnc1-c1ccc(CNC(=O)C2CCCO2)cc1` (centres undefined), for which the INHIBITION was 4.615%.

`CCc1cc(=O)[nH]c(-n2nc(C3CC3)cc2NC(=O)C2CC2)n1`: the INHIBITION came to 91%.

Consider `CCc1cccc(OCC(=O)NC(C)c2nnc3n2CCC3)c1` (centres undefined), for which the INHIBITION turned out to be -27.8%.

For the compound `CC(C)N1CC(C(=O)NCc2ccc(S(=O)(=O)N(C)C)cc2)CC1=O` (centres undefined), the INHIBITION is 6%.

As for `CN1C(=O)c2cccc(NC(=O)c3ccc4c(c3)OCCO4)c2C1=O`, the INHIBITION is 8.46%.

As to `O[C@@H]1C[C@H]2CN(Cc3ccsc3)[C@@H](Cc3ccccc3)CN2C1`, the INHIBITION turned out to be 39.3%.

On to `COCCS(=O)(=O)NC(C)c1cccc(C)c1C` (centres undefined), for which the INHIBITION was determined as 48.2%.

`CC(C)NC(=O)Cn1cc(-c2ccccc2)ncc1=O`: the INHIBITION is on record as 12.9%.

With `O=C(CN1CCCc2cc(F)cc(F)c21)Nc1ccc(Br)cn1`, the INHIBITION is given as -5.57%.

As to `CSCCN1CCC(NC(=O)c2cccc(C3CCCNC3)c2)CC1` (centres undefined), the INHIBITION is on record as 50.8%.

With `Cc1ccc(CN2CCCn3cnc(COCC4CC4)c3C2)o1`, the INHIBITION is -49.1%.

`NC(=O)Cn1ccc(O)c(Cc2ccc(Cl)cc2Cl)c1=O`: the INHIBITION was determined as 71.9%.

Regarding `COCCNC(=O)c1cc(OC)ccc1Br`, the INHIBITION was -85%.

`CNC(=O)Cc1ccc(NC(=O)NC(C)C(C)C)cc1` (centres undefined): the INHIBITION was -9.48%.

Turning to `O=C(c1cnc2[nH]c(=O)[nH]c(=O)c2c1)N1CCCC1C1CCCCC1` (centres undefined), the INHIBITION is recorded as -1.35%.

Consider `CCCN1CCC(c2nc3ccc(-c4ccncc4)cn3n2)CC1`, for which the INHIBITION is 16.8%.

On to `COc1ncccc1CNC(=O)c1ccc(C)[nH]c1=O`, for which the INHIBITION is on record as 20.5%.

On to `Cc1nc(COc2ccc(OC3CCCCNC3=O)cc2)oc1C` (centres undefined), for which the INHIBITION came out at 64.9%.

As for `O=C(NCC1CC1)C1CN(Cc2cccs2)Cc2ccnn2C1` (centres undefined), the INHIBITION is reported as -19.1%.

For the compound `Cc1ccc(CN(C)c2cc(N3CCCC3CO)ncn2)s1` (centres undefined), the INHIBITION is given as -21.4%.

Consider `COc1ccc(Cl)cc1NCc1nc2[nH]c(C)c(C)c(=O)n2n1`, for which the INHIBITION came to 16%.

As to `O=C1CCC(c2ccc(Cl)cc2)=NN1CN1CCCCCC1`, the INHIBITION was -52.7%.

On to `CN(C)CCN1CCOCC2(CCCN(C(=O)c3ccccc3)C2)C1` (centres undefined), for which the INHIBITION was 20.9%.

`CC1CN(CC(=O)NC(=O)NCc2ccccc2)CCO1` (centres undefined): the INHIBITION was 5.53%.

Take `CSCc1cccc(S(=O)(=O)NCc2cnn(C)c2C)c1`: the INHIBITION was 78.3%.

In the case of `CC(C)(C)C(=O)N1CCC(n2nc(-c3ccco3)ccc2=O)CC1`, the INHIBITION was -4.51%.

On to `CC(=O)N1CCC(c2nn(C)c(=O)n2-c2ccccc2)CC1`, for which the INHIBITION came out at 35.2%.

`CC(NCc1ccccc1Cl)c1ccc2[nH]c(=O)[nH]c2c1` (centres undefined): the INHIBITION is 40.9%.

On to `Cn1cnc(S(=O)(=O)N2CCN(Cc3ccco3)CC2)c1Cl`, for which the INHIBITION was 32.7%.

As for `O=C(NCC1(O)CCSC1)c1ccoc1` (centres undefined), the INHIBITION worked out at 86.7%.
